# Source: PubChem BioAssay (NCI)
# Several values for one entry are separate records, joined by “and”; a condition that tells them apart may be missing. Equal values may be shown once. About 83,000 compounds went through this panel and 20% of them were active in at least one assay; those are over-represented in the sample as a whole.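 In brief: 96-well plates, 48 h treatment, single concentration, percent growth endpoint.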 Activity calls are given as the source filed them. The calls were made as follows: active = growth percent below 10; inactive = the rest.
# System: HL-60(TB) leukemia
# Experiment: NCI-60 one-dose screen, 48 h (100 = growth as untreated, 0 = no growth, -100 = all killed)
# Details: 10 µM unless noted
row,Structure (SMILES),growth
1,O=C1NC(=O)C2(CCc3ccccc32)N1 (centres undefined),93.7% (inactive) and 106% (inactive)
2,O=C(NCCNc1nccc(-c2c(-c3cccc(O)c3)nc3sccn23)n1)c1cccc(C(F)(F)F)c1,95.5% (inactive)
3,COC(=O)c1nc(-c2ccc(C)cc2)oc1S(=O)(=O)c1cccc(OC)c1,44.7% (inactive)
4,CCOC(=O)C1CCCN1C(=O)C1(NC(C)=O)CCCC1 (centres undefined),98.4% (inactive)
